Assay [1] concerns the target BDNF/NT-3 growth factors receptor (Homo sapiens) (UniProt Q16620). The following applies: at 10 µM.
Assay [2] deals with T1, Serine/threonine-protein kinase ULK2 (Homo sapiens) (UniProt Q8IYT8).
T1 sequence (whole entry): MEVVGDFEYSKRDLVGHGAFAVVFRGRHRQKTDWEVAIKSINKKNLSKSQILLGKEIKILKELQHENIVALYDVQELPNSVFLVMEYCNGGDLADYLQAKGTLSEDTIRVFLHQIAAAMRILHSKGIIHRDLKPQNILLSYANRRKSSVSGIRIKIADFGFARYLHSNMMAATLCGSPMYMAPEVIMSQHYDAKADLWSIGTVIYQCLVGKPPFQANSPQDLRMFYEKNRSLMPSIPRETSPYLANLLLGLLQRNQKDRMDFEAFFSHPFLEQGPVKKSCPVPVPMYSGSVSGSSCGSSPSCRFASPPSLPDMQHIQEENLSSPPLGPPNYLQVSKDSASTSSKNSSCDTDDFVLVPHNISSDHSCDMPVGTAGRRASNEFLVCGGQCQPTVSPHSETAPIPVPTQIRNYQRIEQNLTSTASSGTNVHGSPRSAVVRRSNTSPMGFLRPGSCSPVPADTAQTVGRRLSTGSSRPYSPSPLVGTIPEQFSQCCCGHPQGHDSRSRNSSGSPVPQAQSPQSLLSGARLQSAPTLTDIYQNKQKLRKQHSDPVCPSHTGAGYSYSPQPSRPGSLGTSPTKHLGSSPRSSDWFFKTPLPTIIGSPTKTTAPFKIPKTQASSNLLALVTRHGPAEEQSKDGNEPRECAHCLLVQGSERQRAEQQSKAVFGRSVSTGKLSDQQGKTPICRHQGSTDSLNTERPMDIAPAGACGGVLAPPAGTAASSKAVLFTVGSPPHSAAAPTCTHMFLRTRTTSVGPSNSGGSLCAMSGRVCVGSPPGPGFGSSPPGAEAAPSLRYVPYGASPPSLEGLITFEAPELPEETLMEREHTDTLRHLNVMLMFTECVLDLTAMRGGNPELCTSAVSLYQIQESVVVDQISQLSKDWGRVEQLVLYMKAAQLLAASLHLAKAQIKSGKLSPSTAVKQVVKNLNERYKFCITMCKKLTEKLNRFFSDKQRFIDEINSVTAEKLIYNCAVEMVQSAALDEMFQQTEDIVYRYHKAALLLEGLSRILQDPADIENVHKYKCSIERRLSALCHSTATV
The following applies: at 1 µM.

Assay [3] deals with T1, Serine/threonine-protein kinase ULK2 (Homo sapiens). The settings on record: at 10 µM.
The target in assay [4] is T2, Serine/threonine-protein kinase ULK3 (Homo sapiens) (UniProt Q6PHR2).
T2 sequence (whole entry): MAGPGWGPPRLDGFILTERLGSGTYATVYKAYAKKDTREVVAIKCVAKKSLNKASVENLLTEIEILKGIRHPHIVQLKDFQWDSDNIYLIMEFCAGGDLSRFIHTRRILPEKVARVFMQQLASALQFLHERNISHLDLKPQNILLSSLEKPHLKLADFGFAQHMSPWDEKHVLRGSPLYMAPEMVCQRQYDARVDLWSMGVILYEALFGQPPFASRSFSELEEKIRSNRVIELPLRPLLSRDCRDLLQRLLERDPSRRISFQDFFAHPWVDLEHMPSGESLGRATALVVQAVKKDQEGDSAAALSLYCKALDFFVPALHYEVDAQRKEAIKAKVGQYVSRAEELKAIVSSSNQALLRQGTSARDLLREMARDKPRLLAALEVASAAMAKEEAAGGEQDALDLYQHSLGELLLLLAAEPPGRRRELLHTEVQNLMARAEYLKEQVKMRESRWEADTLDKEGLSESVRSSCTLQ
The following applies: at 1 µM.

The target in assay [5] is T2, Serine/threonine-protein kinase ULK3 (Homo sapiens). The settings on record: at 10 µM.
Assay [6] concerns the target T3, Tyrosine-protein kinase TXK (Homo sapiens) (UniProt P42681).
T3 sequence (whole entry): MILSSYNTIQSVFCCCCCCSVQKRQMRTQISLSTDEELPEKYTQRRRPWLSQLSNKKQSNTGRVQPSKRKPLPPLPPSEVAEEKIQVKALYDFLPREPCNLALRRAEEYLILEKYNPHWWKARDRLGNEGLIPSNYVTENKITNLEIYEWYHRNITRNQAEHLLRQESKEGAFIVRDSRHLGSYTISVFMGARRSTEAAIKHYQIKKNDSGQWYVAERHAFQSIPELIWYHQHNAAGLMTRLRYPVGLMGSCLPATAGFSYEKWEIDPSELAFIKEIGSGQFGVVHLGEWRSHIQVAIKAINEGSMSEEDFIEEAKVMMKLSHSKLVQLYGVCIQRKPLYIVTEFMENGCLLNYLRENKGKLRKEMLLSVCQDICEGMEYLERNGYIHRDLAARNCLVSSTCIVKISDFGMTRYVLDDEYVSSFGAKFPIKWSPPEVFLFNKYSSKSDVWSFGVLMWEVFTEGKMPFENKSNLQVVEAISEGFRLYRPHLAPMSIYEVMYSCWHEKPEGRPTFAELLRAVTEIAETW
The following applies: at 1 µM.

Assay [7] has as its target T3, Tyrosine-protein kinase TXK (Homo sapiens). The following applies: at 10 µM.
Assay [8] deals with Serine/threonine-protein kinase WNK2 (Homo sapiens) (UniProt Q9Y3S1). The settings on record: at 1 µM.
Assay [9] has as its target Serine/threonine-protein kinase VRK2 (Homo sapiens) (UniProt Q86Y07). The following applies: at 1 µM.
For assay [10] the target is unchanged. The settings on record: at 10 µM.

The structures appear in SMILES notation.

Sequence of BDNF/NT-3 growth factors receptor (Homo sapiens) (Q16620 32-822 limits assumed): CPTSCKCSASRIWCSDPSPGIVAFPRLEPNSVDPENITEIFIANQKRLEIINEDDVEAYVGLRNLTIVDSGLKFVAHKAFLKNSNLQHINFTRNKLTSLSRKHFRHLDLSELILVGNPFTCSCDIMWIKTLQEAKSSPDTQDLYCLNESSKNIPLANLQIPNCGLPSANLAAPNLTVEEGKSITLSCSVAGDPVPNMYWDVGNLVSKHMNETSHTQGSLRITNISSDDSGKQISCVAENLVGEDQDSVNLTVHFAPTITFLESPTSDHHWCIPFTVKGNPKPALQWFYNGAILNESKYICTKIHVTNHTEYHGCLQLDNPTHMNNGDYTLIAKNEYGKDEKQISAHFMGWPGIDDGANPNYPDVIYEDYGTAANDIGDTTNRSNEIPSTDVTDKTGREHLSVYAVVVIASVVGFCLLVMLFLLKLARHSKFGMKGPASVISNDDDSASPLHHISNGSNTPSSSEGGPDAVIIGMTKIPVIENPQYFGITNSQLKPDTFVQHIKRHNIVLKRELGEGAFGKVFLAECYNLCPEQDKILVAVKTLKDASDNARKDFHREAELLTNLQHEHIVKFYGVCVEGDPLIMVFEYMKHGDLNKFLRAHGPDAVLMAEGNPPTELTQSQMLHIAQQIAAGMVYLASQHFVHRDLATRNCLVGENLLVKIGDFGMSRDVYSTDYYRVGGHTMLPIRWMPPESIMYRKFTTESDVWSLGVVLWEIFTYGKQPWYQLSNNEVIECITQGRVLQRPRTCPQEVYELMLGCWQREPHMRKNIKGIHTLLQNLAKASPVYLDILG
Sequence of Serine/threonine-protein kinase VRK2 (Homo sapiens) (Q86Y07 whole entry): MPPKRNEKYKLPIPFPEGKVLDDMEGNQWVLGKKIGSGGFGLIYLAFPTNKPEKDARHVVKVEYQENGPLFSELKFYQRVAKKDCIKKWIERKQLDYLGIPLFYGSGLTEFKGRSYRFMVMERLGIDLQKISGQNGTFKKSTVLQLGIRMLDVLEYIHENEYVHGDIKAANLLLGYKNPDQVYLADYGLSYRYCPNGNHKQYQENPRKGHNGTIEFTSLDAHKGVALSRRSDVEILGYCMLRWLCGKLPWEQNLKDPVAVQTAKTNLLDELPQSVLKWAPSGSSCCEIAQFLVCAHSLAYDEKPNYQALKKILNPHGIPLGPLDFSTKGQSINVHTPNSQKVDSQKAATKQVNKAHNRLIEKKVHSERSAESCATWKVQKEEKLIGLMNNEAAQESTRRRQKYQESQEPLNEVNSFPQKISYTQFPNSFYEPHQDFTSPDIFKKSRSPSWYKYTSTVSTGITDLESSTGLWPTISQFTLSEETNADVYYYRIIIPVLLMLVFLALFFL
Sequence of Serine/threonine-protein kinase WNK2 (Homo sapiens) (Q9Y3S1 whole entry): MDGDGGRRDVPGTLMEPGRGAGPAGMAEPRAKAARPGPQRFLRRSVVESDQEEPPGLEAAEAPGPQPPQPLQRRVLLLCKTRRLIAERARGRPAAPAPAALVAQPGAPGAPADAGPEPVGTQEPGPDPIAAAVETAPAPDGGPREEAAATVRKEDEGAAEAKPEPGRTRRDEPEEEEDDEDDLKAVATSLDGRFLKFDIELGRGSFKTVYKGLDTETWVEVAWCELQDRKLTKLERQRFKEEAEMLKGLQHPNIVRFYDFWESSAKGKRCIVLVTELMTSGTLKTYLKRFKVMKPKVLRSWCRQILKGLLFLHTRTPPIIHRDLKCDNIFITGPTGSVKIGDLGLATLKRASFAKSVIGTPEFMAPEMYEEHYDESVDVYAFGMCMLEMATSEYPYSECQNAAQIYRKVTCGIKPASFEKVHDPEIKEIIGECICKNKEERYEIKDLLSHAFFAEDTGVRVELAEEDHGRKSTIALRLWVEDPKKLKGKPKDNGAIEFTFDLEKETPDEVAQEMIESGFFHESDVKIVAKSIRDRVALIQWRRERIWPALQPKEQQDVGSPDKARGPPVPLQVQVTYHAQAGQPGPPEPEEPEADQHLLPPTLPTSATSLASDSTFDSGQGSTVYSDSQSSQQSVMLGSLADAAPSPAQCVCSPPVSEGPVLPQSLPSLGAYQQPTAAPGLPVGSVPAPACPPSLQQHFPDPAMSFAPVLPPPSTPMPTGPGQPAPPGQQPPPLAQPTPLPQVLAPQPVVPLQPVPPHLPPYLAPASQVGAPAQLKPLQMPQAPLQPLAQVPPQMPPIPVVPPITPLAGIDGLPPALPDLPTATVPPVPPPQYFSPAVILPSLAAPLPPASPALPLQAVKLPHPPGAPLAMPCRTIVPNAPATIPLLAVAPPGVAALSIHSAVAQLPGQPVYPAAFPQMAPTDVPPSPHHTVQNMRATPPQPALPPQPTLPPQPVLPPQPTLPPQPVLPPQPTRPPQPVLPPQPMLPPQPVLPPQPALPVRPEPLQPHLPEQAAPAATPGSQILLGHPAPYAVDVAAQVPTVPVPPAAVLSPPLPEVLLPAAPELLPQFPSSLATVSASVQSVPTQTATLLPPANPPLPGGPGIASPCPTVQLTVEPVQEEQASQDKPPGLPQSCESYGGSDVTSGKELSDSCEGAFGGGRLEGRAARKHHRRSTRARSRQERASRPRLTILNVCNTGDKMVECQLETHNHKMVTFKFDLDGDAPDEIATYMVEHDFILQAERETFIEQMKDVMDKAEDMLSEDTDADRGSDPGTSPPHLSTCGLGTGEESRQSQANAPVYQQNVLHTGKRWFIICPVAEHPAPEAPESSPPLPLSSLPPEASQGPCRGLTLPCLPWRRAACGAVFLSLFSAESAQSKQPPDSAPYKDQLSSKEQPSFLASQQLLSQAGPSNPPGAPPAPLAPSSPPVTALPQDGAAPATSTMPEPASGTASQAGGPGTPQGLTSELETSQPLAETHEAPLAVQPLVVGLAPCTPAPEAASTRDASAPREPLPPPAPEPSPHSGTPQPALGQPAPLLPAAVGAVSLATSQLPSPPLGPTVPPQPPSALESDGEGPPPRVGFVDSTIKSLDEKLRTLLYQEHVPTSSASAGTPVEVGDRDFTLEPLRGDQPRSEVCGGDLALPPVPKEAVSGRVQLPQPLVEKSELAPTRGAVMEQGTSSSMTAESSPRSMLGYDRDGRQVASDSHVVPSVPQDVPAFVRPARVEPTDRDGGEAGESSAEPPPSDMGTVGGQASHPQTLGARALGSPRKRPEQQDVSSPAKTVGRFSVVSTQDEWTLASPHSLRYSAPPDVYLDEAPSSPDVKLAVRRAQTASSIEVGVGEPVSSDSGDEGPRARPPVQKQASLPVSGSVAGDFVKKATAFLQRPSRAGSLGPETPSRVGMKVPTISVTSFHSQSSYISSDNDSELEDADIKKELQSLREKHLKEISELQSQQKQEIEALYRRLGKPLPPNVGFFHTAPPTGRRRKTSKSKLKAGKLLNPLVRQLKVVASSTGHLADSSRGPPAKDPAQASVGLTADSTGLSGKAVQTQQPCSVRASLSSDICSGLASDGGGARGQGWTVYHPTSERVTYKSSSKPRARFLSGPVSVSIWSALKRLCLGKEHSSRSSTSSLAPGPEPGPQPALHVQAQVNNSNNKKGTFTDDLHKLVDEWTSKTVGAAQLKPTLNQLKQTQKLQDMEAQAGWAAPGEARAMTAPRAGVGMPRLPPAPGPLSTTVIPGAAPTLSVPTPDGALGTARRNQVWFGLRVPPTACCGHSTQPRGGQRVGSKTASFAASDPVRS

One may read the residual activity as the signal under treatment as a percentage of the control signal. As to `CCCCc1c(-c2ccc(O)cc2)[nH]c2nccnc12`, the residual activity was 45% in assay [1]; 87% in assay [2]; 93% in assay [3]; 73% in assay [4]; 31% in [5].

As for `O=S(=O)(NCCNC/C=C/c1ccc(Br)cc1)c1cccc2cnccc12`, the residual activity in assay [6] is 74%; in assay [7] it was 61%.

Turning to `N#C/C(=C\c1ccc(O)c(O)c1)C(=O)NCc1ccccc1`, the residual activity was 102% in [1], 86% in assay [7], 85% in assay [3] and 86% in assay [5].

Regarding `COc1ccc(COc2ccc(Cc3cnc(N)nc3N)cc2OC)cc1`, the residual activity in assay [1] is -12%; in [7], 68%.

Take `NC(=O)c1cccc(-c2cc(Nc3ccc(OC(F)(F)F)cc3)ncn2)c1`: the residual activity is 100% in assay [4], 93% in assay [5] and 124% (inactive) in [8].

As for `NC(=O)Nc1sc(-c2ccc(F)cc2)cc1C(N)=O`, the residual activity in [1] was 2%; in assay [2] it was 86%; in assay [3], 36%; in assay [4], 69%; in assay [5], 24%; in assay [9], 95% (inactive). For the same compound, in assay [10], the residual activity stood at 52%.

Take `O=C(Nc1ccc(Cl)cc1)c1ccccc1NCc1ccncc1`: the residual activity in [1] was 99%; in [2] it was 102%.

In the case of `O=C1Nc2ccccc2/C1=C\c1c(Cl)[nH]c2ccccc12`, the residual activity in assay [1] was 57%; in assay [6], 83%; in [7], 74%; in [9], 76% (inactive); in [10], 28%.

Take `COc1ccc2c(c1)c(C1=C(c3c[nH]c4ccccc34)C(=O)NC1=O)cn2CCCN(C)C`: the residual activity amounted to 43% in assay [1]; 73% in assay [7]; 101% in assay [2]; 82% in assay [3]; 100% in assay [4]; 59% in assay [5]. Also, the residual activity in assay [9] is 102% (inactive); in [10], 69%; in [8] it was 107% (inactive).

For the compound `Fc1ccc(-c2nc3n(c2-c2ccncc2)CCS3)cc1`, the residual activity was 93% in [6] and 80% in [10].

Take `Nc1nc(Nc2ccc(S(N)(=O)=O)cc2)nn1C(=O)c1c(F)cccc1F`: the residual activity was 5% in assay [1]; 41% in [7]; 39% in assay [3]; 46% in [4]; 9% in assay [5]; 97% (inactive) in assay [9]. Further, the residual activity in assay [10] is 69%; in [8], 96% (inactive).

Turning to `NC(=O)c1ccc(-c2nc(-c3ccc4c(c3)OCCO4)c(-c3ccccn3)[nH]2)cc1`, the residual activity was 68% in [1]; 90% in assay [6]; 94% in assay [7]; 118% (inactive) in assay [9]; 98% in assay [10].
